The source of these data is PubChem BioAssay (NCI).

About 83,000 compounds went through this panel and 20% of them were active in at least one assay; those are over-represented in the sample as a whole.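 Assay: single dose, 48 h. Readout: percent growth (0 = no net growth; negative = cell death). Active: <10.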 Unmarked numbers belong to inactive results. Active and inactive are the calls of the source.

This assay concerns MDA-MB-468 breast. Kind of assay: NCI-60 one-dose screen, 48 h (100 = growth as untreated, 0 = no growth, -100 = all killed). The settings on record: 10 µM unless noted.
Turning to `CS(=O)(=O)Nc1cncc(-c2ccc3ncnc(Nc4cncc(Cl)c4)c3c2)c1`, the growth was 16.7%.

For `Cc1cc(NC(=O)CNc2nc(Oc3ccc(F)cc3)nc(-c3ccc(F)cc3)n2)ccc1Cl`, the growth is 92.5%.

Regarding `Cc1ccccc1-n1nnc(C(=O)Nc2ccc(-c3ccccc3)cn2)c1C`, the growth was 4.89% [50 µM] (active).

For the molecule `CCCCCCCCn1ccc2cc(NC(=O)CN3CCN(c4nc(C)cc(Cl)n4)CC3)ccc21`, the growth was 92.8%.

With `CCOC(=O)C1=C(C)NC(=O)NC1c1cc(=O)oc2ccc(C)cc12` (stereo not drawn), the growth is 106%.

With `COc1cc(/C=C/C(=O)c2ccc(Nc3nc(NCCO)nc(N4CCOCC4)n3)cc2)cc(OC)c1OC`, the growth was 2.9% (active).

With `CCOC(=O)c1ccc2c(c1)c1c(C)c3cccnc3c(C)c1n2C`, the growth is 64.4%.

On to `CN(C)CC(C)(C)C(=O)/C=C/c1ccccc1`, for which the growth is -49% [25 µM] (active).

Take `c1ccc2cc(Cn3c(-c4ccc5ccccc5c4)[n+](Cc4ccc5ccccc5c4)c4ccccc43)ccc2c1`: the growth is -42.9% (active).

Take `O=C(Nc1ccc(Oc2ccc(Nc3nc4ccccc4s3)cc2)cc1)Nc1ccc(Cl)c(C(F)(F)F)c1`: the growth is 4.56% (active).

For `Cc1cc2c(C(C)C)c(O)c(O)c(C=NCc3ccoc3)c2c(O)c1-c1c(C)cc2c(C(C)C)c(O)c(O)c(C=NCc3ccco3)c2c1O`, the growth is 61%.

For the molecule `N#CC1CCc2c(c(-c3cn[nH]c3C(F)(F)F)nc3c(F)cc4[nH]ncc4c23)C1` (stereo not drawn), the growth is -6.53% (active).

`NC(=O)CCC(C(=O)O)N1C(=O)c2ccc(O)cc2C1=O` (stereo not drawn): the growth is 109%.
